# T1: SPRED3 1-117 WH1 (domain begin residue: 1, domain end residue: 117), Q2MJR0
# T1 chain: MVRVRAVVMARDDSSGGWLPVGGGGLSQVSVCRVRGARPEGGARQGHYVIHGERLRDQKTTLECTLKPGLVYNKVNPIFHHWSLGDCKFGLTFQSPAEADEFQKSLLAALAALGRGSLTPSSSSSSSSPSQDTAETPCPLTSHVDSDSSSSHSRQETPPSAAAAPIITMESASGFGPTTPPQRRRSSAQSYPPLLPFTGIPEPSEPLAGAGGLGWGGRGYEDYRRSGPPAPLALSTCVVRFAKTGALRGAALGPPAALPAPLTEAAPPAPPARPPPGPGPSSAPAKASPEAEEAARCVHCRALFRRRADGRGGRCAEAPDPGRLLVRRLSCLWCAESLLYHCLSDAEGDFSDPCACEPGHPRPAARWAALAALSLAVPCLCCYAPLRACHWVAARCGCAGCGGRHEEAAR
# T2: SPSB2 26-221 SPRY (domain begin residue: 26, domain end residue: 221), Q99619
# T2 chain: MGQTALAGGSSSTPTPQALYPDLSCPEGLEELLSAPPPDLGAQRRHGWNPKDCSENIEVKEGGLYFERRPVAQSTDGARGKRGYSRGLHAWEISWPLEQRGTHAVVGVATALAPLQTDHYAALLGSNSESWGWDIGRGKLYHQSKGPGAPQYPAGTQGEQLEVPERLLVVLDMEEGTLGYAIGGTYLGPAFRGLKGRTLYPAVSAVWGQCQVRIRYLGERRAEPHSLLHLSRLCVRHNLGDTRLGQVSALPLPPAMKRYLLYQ
# T3: SPRED2 1-124 WH1 (domain begin residue: 1, domain end residue: 124), Q7Z698
# T3 chain: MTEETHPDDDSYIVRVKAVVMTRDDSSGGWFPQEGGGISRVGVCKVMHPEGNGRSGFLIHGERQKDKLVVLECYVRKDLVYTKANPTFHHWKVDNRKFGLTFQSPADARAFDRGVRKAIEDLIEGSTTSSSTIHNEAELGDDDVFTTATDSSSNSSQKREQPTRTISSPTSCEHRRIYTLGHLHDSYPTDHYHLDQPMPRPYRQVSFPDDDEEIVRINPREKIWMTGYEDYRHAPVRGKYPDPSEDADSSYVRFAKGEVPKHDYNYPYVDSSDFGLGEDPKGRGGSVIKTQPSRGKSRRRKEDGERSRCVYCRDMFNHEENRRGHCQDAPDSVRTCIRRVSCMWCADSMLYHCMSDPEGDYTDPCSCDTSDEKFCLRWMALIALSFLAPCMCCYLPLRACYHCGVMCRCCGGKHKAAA
# T4: SFN 1-236 14-3-3 (domain begin residue: 1, domain end residue: 236), P31947
# T4 chain: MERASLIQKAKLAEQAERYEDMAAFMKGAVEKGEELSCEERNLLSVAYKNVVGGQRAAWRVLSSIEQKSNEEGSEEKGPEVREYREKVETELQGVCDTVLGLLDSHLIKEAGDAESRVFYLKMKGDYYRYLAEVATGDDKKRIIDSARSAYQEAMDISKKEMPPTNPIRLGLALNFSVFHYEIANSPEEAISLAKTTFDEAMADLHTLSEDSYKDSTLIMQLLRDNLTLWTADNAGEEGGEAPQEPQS
# T5: SND1 650-910 TUDOR+SNase (domain begin residue: 650, domain end residue: 910), Q7KZF4
# T5 chain: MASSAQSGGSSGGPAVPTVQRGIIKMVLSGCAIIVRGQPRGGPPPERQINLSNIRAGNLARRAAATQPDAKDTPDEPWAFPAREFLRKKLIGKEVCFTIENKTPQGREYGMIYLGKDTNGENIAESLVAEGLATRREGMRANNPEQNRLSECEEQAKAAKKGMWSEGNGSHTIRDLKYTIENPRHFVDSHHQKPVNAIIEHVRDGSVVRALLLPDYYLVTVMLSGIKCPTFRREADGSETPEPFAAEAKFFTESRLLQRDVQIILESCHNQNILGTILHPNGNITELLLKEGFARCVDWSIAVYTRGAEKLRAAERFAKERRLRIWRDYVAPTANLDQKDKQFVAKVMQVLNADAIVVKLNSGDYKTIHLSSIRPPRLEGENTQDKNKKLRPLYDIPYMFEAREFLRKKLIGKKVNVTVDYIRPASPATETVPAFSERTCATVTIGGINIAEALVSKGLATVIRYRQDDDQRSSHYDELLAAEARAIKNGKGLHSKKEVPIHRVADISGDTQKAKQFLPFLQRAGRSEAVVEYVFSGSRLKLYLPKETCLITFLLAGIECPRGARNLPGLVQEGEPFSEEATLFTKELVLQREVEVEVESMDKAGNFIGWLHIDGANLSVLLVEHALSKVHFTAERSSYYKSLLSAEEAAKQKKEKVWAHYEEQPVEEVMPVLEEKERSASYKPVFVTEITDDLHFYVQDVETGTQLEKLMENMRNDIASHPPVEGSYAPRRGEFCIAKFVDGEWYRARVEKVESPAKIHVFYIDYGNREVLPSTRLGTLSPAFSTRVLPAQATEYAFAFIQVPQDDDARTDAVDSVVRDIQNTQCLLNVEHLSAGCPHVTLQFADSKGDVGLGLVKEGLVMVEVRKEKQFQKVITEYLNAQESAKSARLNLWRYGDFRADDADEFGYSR
# T6: SPRED1 13-131 WH1 (domain begin residue: 13, domain end residue: 131), Q7Z699
# T6 chain: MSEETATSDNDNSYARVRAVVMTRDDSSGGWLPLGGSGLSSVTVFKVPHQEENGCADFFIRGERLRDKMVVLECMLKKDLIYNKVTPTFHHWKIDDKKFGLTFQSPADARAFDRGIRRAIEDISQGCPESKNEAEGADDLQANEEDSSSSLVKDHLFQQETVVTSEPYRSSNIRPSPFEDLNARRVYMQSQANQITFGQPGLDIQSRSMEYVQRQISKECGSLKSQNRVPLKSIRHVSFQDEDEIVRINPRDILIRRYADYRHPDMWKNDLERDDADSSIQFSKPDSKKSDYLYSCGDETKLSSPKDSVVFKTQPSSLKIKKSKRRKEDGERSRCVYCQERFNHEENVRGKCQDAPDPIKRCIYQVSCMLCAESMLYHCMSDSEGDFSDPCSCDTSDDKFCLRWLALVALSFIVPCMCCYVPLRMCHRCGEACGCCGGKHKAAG
# T7: SHC1 149-317 PID (domain begin residue: 149, domain end residue: 317), P29353
# T7 chain: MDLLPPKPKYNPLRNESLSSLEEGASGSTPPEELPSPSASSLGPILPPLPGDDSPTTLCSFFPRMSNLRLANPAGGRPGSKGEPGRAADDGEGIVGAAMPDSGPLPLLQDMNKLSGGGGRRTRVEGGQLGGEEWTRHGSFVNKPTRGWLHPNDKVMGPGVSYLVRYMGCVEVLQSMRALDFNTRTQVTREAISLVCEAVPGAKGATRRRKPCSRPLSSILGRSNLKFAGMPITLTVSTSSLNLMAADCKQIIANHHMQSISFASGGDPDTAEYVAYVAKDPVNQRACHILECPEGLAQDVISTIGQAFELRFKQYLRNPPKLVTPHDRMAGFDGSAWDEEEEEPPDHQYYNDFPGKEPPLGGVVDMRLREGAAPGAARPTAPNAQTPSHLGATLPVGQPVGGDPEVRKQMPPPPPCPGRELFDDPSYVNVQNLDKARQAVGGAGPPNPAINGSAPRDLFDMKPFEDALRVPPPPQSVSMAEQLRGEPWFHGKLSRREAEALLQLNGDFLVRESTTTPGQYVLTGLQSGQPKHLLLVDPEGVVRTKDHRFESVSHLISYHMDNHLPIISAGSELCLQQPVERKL
# T8: SPAG1 615-745 TPR_1 (domain begin residue: 615, domain end residue: 745), Q07617
# T8 chain: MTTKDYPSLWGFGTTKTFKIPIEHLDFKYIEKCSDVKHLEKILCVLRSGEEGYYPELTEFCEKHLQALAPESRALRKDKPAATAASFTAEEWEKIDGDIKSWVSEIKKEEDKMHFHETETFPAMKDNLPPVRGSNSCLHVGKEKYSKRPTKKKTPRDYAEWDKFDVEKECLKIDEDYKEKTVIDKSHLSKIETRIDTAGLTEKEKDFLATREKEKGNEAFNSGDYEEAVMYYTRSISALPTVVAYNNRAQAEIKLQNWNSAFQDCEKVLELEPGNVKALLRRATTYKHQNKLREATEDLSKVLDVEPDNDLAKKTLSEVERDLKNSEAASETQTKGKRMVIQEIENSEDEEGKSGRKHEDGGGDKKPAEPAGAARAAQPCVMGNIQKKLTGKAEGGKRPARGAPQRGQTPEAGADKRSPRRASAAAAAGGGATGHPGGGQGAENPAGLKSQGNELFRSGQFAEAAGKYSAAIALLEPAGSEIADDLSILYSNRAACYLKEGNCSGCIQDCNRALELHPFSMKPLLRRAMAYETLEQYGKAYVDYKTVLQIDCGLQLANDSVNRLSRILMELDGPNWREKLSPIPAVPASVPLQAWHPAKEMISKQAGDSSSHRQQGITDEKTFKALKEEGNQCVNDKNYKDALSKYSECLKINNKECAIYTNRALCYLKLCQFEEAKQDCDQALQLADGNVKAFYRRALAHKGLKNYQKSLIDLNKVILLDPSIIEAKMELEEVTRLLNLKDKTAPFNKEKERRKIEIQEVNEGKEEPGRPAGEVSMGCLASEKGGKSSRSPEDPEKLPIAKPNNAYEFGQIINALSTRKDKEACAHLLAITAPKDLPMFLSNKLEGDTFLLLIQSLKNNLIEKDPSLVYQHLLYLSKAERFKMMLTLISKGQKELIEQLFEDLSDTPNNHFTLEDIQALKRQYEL
# Assays:
# Test in all cases: phage ELISA signal ratio (GST-PRM binding over GST background); higher = stronger binding of peptide-phage to the PRM
# [1] = target: T1, SPRED3 1-117 WH1 (domain begin residue: …
# In short: (§1)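 Five rounds of selection were carried out against human peptide recognition domains fused to the C-terminus of glutathione S-transferase (GST) and expressed in 96-well plates. The M13 phage library presented randomized hexadecapeptides, cysteine-free and glycine-flanked, on the gene-8 major coat protein. For each value, the phage ELISA signal on the GST-domain fusion was divided by the signal on GST alone.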
# [2] = target: T2, SPSB2 26-221 SPRY (domain begin …
# In short: as §1
# [3] = target: T3, SPRED2 1-124 WH1 (domain begin residue: …
# In short: as §1
# [4] = target: T4, SFN 1-236 14-3-3 (domain begin residue: …
# In short: as §1
# [5] = target: T5, SND1 650-910 TUDOR+SNase (domain begin …
# In short: as §1
# [6] = target: T6, SPRED1 13-131 WH1 (domain begin …
# In short: as §1
# [7] = target: T7, SHC1 149-317 PID (domain begin residue: …
# In short: as §1
# [8] = target: T8, SPAG1 615-745 TPR_1 (domain begin …
# In short: as §1
binder,measurement,setting,value
EQWWHTPQSVQAWINS,phage ELISA signal ratio,[1],19.5
ERVMDLNGNWITKSVA,phage ELISA signal ratio,[2],10.8
IVDTYWAMENNNVGTV,phage ELISA signal ratio,[2],29.6
TWGWFDTGEAWSTMSM,phage ELISA signal ratio,[3],10
DWVLYKEWVPQWPHNF,phage ELISA signal ratio,[4],17.1
NDQYTWSQVHQGWLPL,phage ELISA signal ratio,[1],26.5
MNFMDIWDHMAIPPEQ,phage ELISA signal ratio,[5],7.06
YFYLDSNNNQVIPSSV,phage ELISA signal ratio,[2],21.9
WTWMGDEEVFYHESLL,phage ELISA signal ratio,[1],23.8
DVWYTTSESIIQYMQS,phage ELISA signal ratio,[1],27.7
WATVSEWGDWTTVVFN,phage ELISA signal ratio,[6],3.55
EWGIMDSEWWGRYYEM,phage ELISA signal ratio,[7],6.81
WLAQDYNNNHMWLDWK,phage ELISA signal ratio,[2],27.1
WEGYYQFLVPDTHTSE,phage ELISA signal ratio,[7],18.9
FEEMELVGDLNNNMMP,phage ELISA signal ratio,[2],32.8
WEWKDYEKVVHFQDMK,phage ELISA signal ratio,[1],3.38
EWNKNLHWFEVFDQEV,phage ELISA signal ratio,[7],20.3
DFNNNTGPRLAAETIV,phage ELISA signal ratio,[2],11.5
NTMWFDLWDINNNPLS,phage ELISA signal ratio,[2],32.3
ESEGSHYWNYFADAIA,phage ELISA signal ratio,[7],18.2
AHFELMNNNWLVPEFW,phage ELISA signal ratio,[2],30.8
YDWFSAVVEDQWEKVS,phage ELISA signal ratio,[5],6.56
PWHARDMNGNWTQRIE,phage ELISA signal ratio,[2],12.3
QVDQGEYVYGFWWEVL,phage ELISA signal ratio,[7],9.85
EELWDQWHSWVTEPDE,phage ELISA signal ratio,[5],4.69
MDLLEQQMWQDYFLWH,phage ELISA signal ratio,[8],3.83
LEEHWQWWVDDMMPME,phage ELISA signal ratio,[7],4.84
MVDLNGNTYSESMVAV,phage ELISA signal ratio,[2],33.8

# Reference: the supplement of paper PMC7724964
